# DAX1 inh-1 – DAX1 (NR0B1) inhibitors on StAR promoter, primary screen, cell-based, luminescence, SF-1 (NR5A1), full-length DAX-1 | actives 1.1% (n = 370,000) | HEK293T StAR-luciferase reporter, SF-1/DAX-1 repression relief | inhibition, % at 6.8 µM;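 active = inhibition above the mean over all tested compounds plus 3 SD, cut at about 3.6% in these data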;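 also: 0% = DAX-1 cells with DMSO and 100% = cells lacking DAX-1 with DMSO; higher inhibition means more luminescence from relief of DAX-1 repression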
# DAX1 inh-2 – DAX1 (NR0B1) inhibitors, primary screen, cell-based, HEK293, Gal4-DAX1, luciferase luminescence | actives 0.99% (n = 340,000) | inhibition, % at 6.75 µM | AID 504766, 2011 | HEK293 Gal4-DAX1 luciferase reporter | Nuclear receptor subfamily 0 group B member 1 (Homo sapiens), P51843;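 active = inhibition above the mean over all tested compounds plus 3 SD, cut at about 4.2% in these data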;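 also: 0% = DAX1-transfected cells with DMSO and 100% = empty-vector control cells with DMSO; inhibition shows as a rise in luminescence from relieved DAX1 repression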
# hcDAF12 agonist – H. contortus DAF-12 nuclear receptor activators, primary screen, cell-based, luminescence, HEK293, lit1-tk-luc reporter. activation, % at 6.8 µM. actives 1.4% (n = 370,000). HEK293 hcDAF-12 lit1-tk-luc reporter; 0% DMSO, 100% Δ7-dafachronic acid;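 active = activation above the mean of all tested compounds plus 3 SD, cut at about 5.5% in these data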;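 also: 100% = response to 3 µM Δ7-dafachronic acid high control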
# SMARCA2 activ – SMARCA2 (BRM) function activators, primary screen, cell-based, luminescence, high throughput; actives 1% (n = 370,000); MG213 cells, MMTV-luciferase reporter, dexamethasone, overnight; activation, % at 9.1 µM; AID 652017, 2013; in the data active = activation above about 7.8%;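 also: 0% = vehicle wells and 100% = reference activator wells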
# ssDAF-12 act – S. stercoralis DAF-12 nuclear receptor activators, primary screen, cell-based, luminescence, HEK293, GRIP1 co-expression, lit1-tk-luc; Nuclear hormone receptor DAF-12 (Strongyloides stercoralis); HEK293 ssDAF-12/GRIP1 lit1-tk-luc reporter; % of 3 µM dafachronic acid response; activation, % at 6.8 µM; actives 1% (n = 370,000); AID 652126, 2013;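 active = activation above the mean over all tested compounds plus 3 SD, cut at about 0.9% in these data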;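 also: 0% = DMSO-only wells and 100% = 3 µM delta7-dafachronic acid wells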
# hgDAF-12 ag – H. glycines DAF-12 receptor agonists, primary screen, cell-based, luminescence, HEK293, GAL4 fusion, UAS-luciferase | Nuclear hormone receptor DAF-12 (Heterodera glycines), GAL4 fusion | HEK293 GAL4-hgDAF12 UAS-luciferase reporter, agonist luminescence; normalized to butyrate control | activation, % at 6.8 µM | actives 1.8% (n = 370,000) | AID 687014, 2013;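 active = activation above a cutoff set at the mean of all screened compounds plus 3 SD, cut at about 10% in these data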;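 also: 0% = DMSO wells and 100% = sodium butyrate wells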
# LXRb hcDAF ctr – LXR agonists, Gal4 luciferase reporter, confirmation, counter-screen for hcDAF-12 agonist project, cell-based, luminescence, HEK293, H. contortus campaign; HEK293 Gal4-LXR tk-luc reporter, 24 h; normalized: DMSO 0%, positive control 100%; shares compounds with hcDAF12 agonist; activation, % at 6.8 µM; AID 743027, 2013; 3,400 tested, under 10 active;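 active = mean percent activation of the reporter above a cutoff set as the average over tested compounds plus their standard deviation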
# Target sequence (P55055 whole entry, looked up, the tested form may be a part): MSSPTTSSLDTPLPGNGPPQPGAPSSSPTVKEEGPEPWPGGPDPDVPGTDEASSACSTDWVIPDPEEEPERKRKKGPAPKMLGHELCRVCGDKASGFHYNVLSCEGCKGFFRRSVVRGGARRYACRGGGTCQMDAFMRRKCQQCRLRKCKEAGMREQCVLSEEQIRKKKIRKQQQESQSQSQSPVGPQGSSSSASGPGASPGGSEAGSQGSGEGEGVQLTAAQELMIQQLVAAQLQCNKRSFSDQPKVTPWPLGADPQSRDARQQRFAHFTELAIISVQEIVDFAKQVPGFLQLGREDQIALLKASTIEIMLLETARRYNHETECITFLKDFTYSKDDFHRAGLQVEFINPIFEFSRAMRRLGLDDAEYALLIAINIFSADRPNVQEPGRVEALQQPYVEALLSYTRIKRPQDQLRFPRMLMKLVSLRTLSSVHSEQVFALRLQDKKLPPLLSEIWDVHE
# hcDAF12 conf – H. contortus DAF-12 receptor agonists, confirmation, cell-based, luminescence, HEK293, lit1-tk-luc, triplicate | HEK293 hcDAF-12 lit1-tk-luc reporter; % of Δ7-dafachronic acid response | actives 61% (n = 3,400) | shares compounds with hcDAF12 agonist | activation, % at 6.8 µM;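 active = mean activation across triplicate tests above the threshold derived from the earlier primary screen, cut at about 5.5% in these data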;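 also: 0% = DMSO only wells and 100% = 3 µM Δ7-dafachronic acid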
# Starred values were filed as active, the others as inactive; x = not tested or not shown. In the library only some 4.8% were active in any assay of this set; here they are far more common.
SMILES,DAX1 inh-1,DAX1 inh-2,hcDAF12 agonist,SMARCA2 activ,ssDAF-12 act,hgDAF-12 ag,LXRb hcDAF ctr,hcDAF12 conf
COc1ccccc1C(=O)Nc1ccc2ccccc2c1,1.3,3.4,20.3*,5.8,1.6*,13.8*,0.9,12.1*
Nn1c(SCC(=O)N2CCOCC2)nnc1-c1cc(-c2ccc(Cl)cc2)n[nH]1,-0.2,x,-2.1,-2.1,-1.0,-0.9,x,x
CCc1cc2c(N[C@@H](Cc3c[nH]c4ccccc34)C(=O)O)ncnc2s1,0.7,-1.2,8.0*,1.5,-0.1,2.2,-0.2,3.9
CCc1cc2c(NC(Cc3c[nH]c4ccccc34)C(=O)O)nc(C)nc2s1 (configuration not stated),-0.3,0.4,4.6,-0.1,-0.3,0.7,x,x
O=C1CCN(Cc2ccccc2)C=C1c1ccc2ccccc2c1,2.4,3.5,9.4*,7.8,1.0*,11.5*,0.9,7.0*
Cc1ccc(-n2c(C(C)C)nc3oc4ccccc4c(=O)c3c2=O)cc1,2.1,6.0*,11.9*,2.0,2.9*,11.8*,0.9,12.9*
O=C(NCc1ccccc1)C(c1cc2ccccc2o1)n1c(=O)c(-c2cc3ccccc3[nH]2)nc2ccccc21 (configuration not stated),2.7,x,9.2*,-2.3,1.8*,5.6,-0.2,7.0*
CC(C)(C)C1CCc2c(sc3c2C(=O)NC(c2ccco2)N3)C1 (configuration not stated),-0.5,1.5,7.5*,3.9,-0.4,0.2,0.4,4.3
c1ccc(-n2nnc3c(N4CCOCC4)ncnc32)cc1,2.1,-2.3,7.2*,5.8,0.1,7.0,1.3,6.3*
CCC(C)N(C(=O)COC(=O)CCc1c[nH]c2ccccc12)C1CCS(=O)(=O)C1 (configuration not stated),-0.1,0.7,1.3,-1.9,-1.1,0.4,x,x
C[C@H]1[C@@H](NC(=O)c2cccc(N(C)C)c2)CC[C@@]23CCCN2C(=O)CCC[C@@H]13,x,x,-1.3,x,-1.3,-0.3,x,x
CC(=O)c1ccc(OCc2cc(C(=O)N(C)C3CCOC3)no2)cc1 (configuration not stated),4.0*,2.6,7.1*,4.6,0.6,10.9*,0.6,6.8*
CC(OC(=O)c1cccnc1Cl)C(=O)Nc1ccc2c(c1)OCCO2 (configuration not stated),-0.5,-1.2,-1.2,-0.2,-1.2,-0.9,x,x
O=C(/C(=C(\[O-])c1ccccc1)[n+]1ccc2ccccc2c1)c1ccc([N+](=O)[O-])cc1,0.4,-0.1,4.5,-2.2,-0.2,0.7,x,x
O=C(O)COc1ccc(/C=C/c2nc(-c3ccccc3O)n[nH]2)cc1,0.2,1.2,5.2,-0.1,-1.1,0.1,x,x
CCCC(=O)Nc1c2c(nn1-c1cccc(C)c1C)CS(=O)(=O)C2,0.8,-0.8,8.1*,-1.7,0.1,3.3,0.1,5.0
CCOC(=O)[C@]12CCCCC/C=C\1N(CCc1ccc(Cl)cc1)C(=O)[C@H]2CC(=O)NCCCOC,-1.0,x,-3.0,-1.5,-1.9,-0.3,x,x
C[C@H]1C2CC(OC(=O)Nc3ccc(C#N)cc3)C(C2)[C@H]2CCCCN21 (some centres not stated),-0.5,x,-1.1,-1.6,-0.5,0.5,x,x
CCN=c1scc(-c2ccccc2)n1/N=C/c1ccccn1,x,-3.9,x,x,x,x,x,x
O=C(CN(CCc1ccccc1)S(=O)(=O)c1ccc(Cl)s1)N1CCOCC1,-1.0,x,-0.1,-6.4,-1.5,0.4,x,x
COc1cccc(NC(=O)c2cc3ccccc3o/c2=N\O)c1,1.8,-3.5,7.5*,0.5,1.1*,12.3*,1.8,10.7*
Clc1ccccc1OCc1nc(-c2ccc(Br)o2)no1,1.4,-0.1,6.7*,1.4,-0.5,2.5,-0.1,3.0
COc1cc2oc3ccccc3c(=O)c2cc1OC,x,1.3,x,x,x,x,x,x
COC1OC(CO)C(O)C(O)C1O (configuration not stated),-0.3,0.7,-0.6,0.9,-1.8,-2.1,x,x
CCN(CC)CCCNC(=O)c1cc2c(-c3ccc(Cl)cc3)nn(C)c2s1,1.8,5.5*,6.6*,-0.3,0.2,0.7,-0.2,6.7*
SMILES,DAX1 inh-1,DAX1 inh-2,hcDAF12 agonist,SMARCA2 activ,ssDAF-12 act,hgDAF-12 ag,LXRb hcDAF ctr,hcDAF12 conf
Cc1sc2ncnc(N[C@@H](Cc3c[nH]c4ccccc34)C(=O)O)c2c1C,0.5,-0.3,7.0*,-1.2,0.7,5.5,0.0,5.7*
CCOc1ccc(CCNC(=O)c2ccc(Oc3ccccc3)cc2)cc1OCC,x,x,-3.4,x,-2.0,-2.3,x,x
O=C(OCC(=O)c1ccc[nH]1)c1ccc(C(F)(F)F)cc1,-0.1,-0.1,1.4,2.1,-0.8,3.5,x,x
Cn1nnnc1SCC(=O)NCc1ccc2c(c1)OCO2,-0.7,1.0,-0.9,1.6,-1.6,-0.2,x,x
O=C(NC(=S)Nc1cc([N+](=O)[O-])ccc1O)C1CC1,-0.3,0.3,9.6*,-1.0,-0.7,2.6,-0.3,0.7
COC(=O)c1ccc(N=NNc2ccc(C(=O)OC)cc2)cc1,3.2,-1.4,10.2*,2.1,-0.2,6.6,1.4,12.3*
CCCOc1ccc(C2Nc3cccc4cccc(c34)N2)cc1,-0.2,0.2,6.7*,-0.7,0.4,1.9,-0.3,4.0
O=C(NCCCN1CCOCC1)c1ccc(CS(=O)(=O)c2c(Cl)cccc2Cl)o1,0.4,4.0,-0.2,-0.7,-1.5,-1.3,x,x
Cc1ccc(NC(=O)C2=C(O)CCn3c2nc2ccccc23)cc1,-0.4,1.3,8.9*,3.9,1.9*,3.9,0.1,4.8
Cc1nn(CC(=O)NCc2ccccc2F)c(C)c1[N+](=O)[O-],0.3,0.1,0.5,1.6,-0.7,-0.8,x,x
O=c1oc2c(O)cccc2cc1-c1nc2ccccc2[nH]1,1.8,-1.0,8.1*,5.9,0.1,9.1,1.0,2.6
O=C(CNc1ccc2ccccc2c1)N/N=C/c1ccncc1,0.0,-0.1,8.0*,0.8,0.3,2.5,-0.2,1.1

# Screening results from PubChem.
